Test results from the supplement of paper PMC6555819.

Legend:
Assay in all cases: PBM binding z-score (relative to random genomic background probes); higher = stronger binding; sequences stand for … in GC…GCGATTGACAGCGTAGAATGAAGG
[1] = system: RARb homodimer (NR concentration 270 nM)
Method in brief: (§1)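 Random background probes are the reference for binding z-scores. These scores derive from regression-normalized fluorescence on custom Agilent 4×180K protein-binding microarrays incubated 1 h with ligand-free nuclear receptor dimers. Binding was detected with antibodies against each partner (one per run).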

[2] = system: RARg:RXRa (NR concentration 270 nM, RXRa partner concentration 90 nM)
Method in brief: as §1

[3] = system: RARg homodimer (NR concentration 270 nM)
Method in brief: as §1

[4] = system: RXRa DBDmut IVT, anti-RXR (DBD mutation: RXRa K156A/R161A, NR concentration 90 nM)
Method in brief: as §1

[5] = system: RXRa homodimer (NR concentration 180 nM)
Method in brief: as §1

[6] = system: THRa:RXRa (NR concentration 90 nM, RXRa partner concentration 90 nM)
Method in brief: as §1

[7] = system: THRa homodimer (NR concentration 90 nM)
Method in brief: as §1

[8] = system: VDR:RXRa (NR concentration 270 nM, RXRa partner concentration 90 nM)
Method in brief: as §1

[9] = system: VDR homodimer (NR concentration 270 nM)
Method in brief: as §1

Row | Sequence | PBM binding z-score [1] | PBM binding z-score [2] | PBM binding z-score [3] | PBM binding z-score [4] | PBM binding z-score [5] | PBM binding z-score [6] | PBM binding z-score [7] | PBM binding z-score [8] | PBM binding z-score [9]
1 | AGTCCAAGTTCACTAGGTAACGTAAGATTCAGCT | 1.95 | 2.53 | 2.98 | 4.3 | 1.74 | 1.54 | 0.381 | 3.46 | 4.4
2 | ATATGTAGGATATCGGGTCATTCAGTTTGCGCAT | 2.18 | 1.75 | 1.44 | 1.12 | 2.23 | 3.15 | 2.18 | 4.94 | 2.6
3 | CGTCCAAGGTCAGCAGGTGAGTGAAAGCGACGTG | 3.84 | 5.23 | 6.27 | 2.47 | 3.87 | 3.28 | 1.95 | 2.67 | 0.692
4 | ATATGTAGGTTACATCCGGGTCATTCTGGCTATG | 2.67 | 3.21 | 1.93 | 1.51 | 3.1 | 3.63 | 2.37 | 3.69 | 2.5
5 | GATACAGGGTCATCTAGAGGCCAGAGTATGGAAA | 3.71 | 7.56 | 5.37 | 3.39 | 6.6 | 3.76 | 0.837 | 5.14 | 2.85
6 | CGTCAAAGTTCTAGGTAACGTAACAGAAAGCAGC | -0.287 | 0.0968 | 0.323 | 0.31 | 0.135 | 0.719 | 0.349 | 0.0814 | -0.0157
7 | CCTAGTTGGTCAGGTGGTCACACACCGGATATGA | 1.48 | 1.03 | 1.38 | -0.358 | 0.463 | 0.254 | 0.259 | 0.156 | 0.314
8 | ATACCAAGGTGATCGTGAGTTCGTTGATACTAAC | 0.465 | 0.682 | 0.338 | 1.2 | 0.456 | 1.58 | 0.74 | 4.08 | 4.63
9 | TAGCCAAGGTCAGATCGGGCCAGTATACGCTATA | 3.41 | 4.59 | 5.1 | 1.75 | 3.58 | 4.32 | 1.09 | 3.07 | 1.11
10 | CGGACTAGGTCACCAGGACAGTGAAGAGGTTGGA | 3.18 | 4.13 | 5.61 | 1 | 3.39 | 3.14 | 2.14 | 1.54 | 0.337
11 | CTATGTAGATTAAGGGGGTCATTCAGTTTGAAAG | 3.68 | 4.14 | 2.94 | 2.82 | 5.19 | 3.74 | 2.37 | 6.53 | 5.58
12 | CCTGCTAGGTCAATGGTCAGCTAAAGCAGCTCGC | 3.08 | 3.62 | 4.47 | 1.7 | 2.3 | 2.29 | 0.588 | 1.02 | 0.186
13 | CTAACTAGGTCACGAAAGGTCAAAGTCGAATGAC | 5.7 | 7.92 | 8.55 | 2.56 | 8.14 | 5.08 | 2.55 | 6.76 | 3.54
14 | CTATGTAGGTTAAGGGTGTCATTCAGTTTGAAAG | 1.44 | 1.38 | 0.949 | 0.738 | 1.35 | 1.04 | 0.005 | 3.24 | 1.42
15 | CGAACTAGGTCACCGGGACAGTGAAGAGGTTGGA | 3.62 | 4.73 | 5.23 | 1.41 | 3.62 | 3.75 | 1.79 | 2.52 | 0.333
16 | TCTAGTTGGTCACGGGGGTCACACACGACGGGTA | 4.5 | 6.36 | 5.7 | 2.07 | 6.5 | 4.03 | 3.01 | 6.57 | 4.15
17 | ACTTACGGGTCAACGAAGTTATAGCACGCGTATA | 3.02 | 5.31 | 4.65 | 1.66 | 5.31 | 2.78 | -0.0625 | 4.19 | 0.948
18 | CCTAGCCGGCCAATCTGGGTCACTCAAGGCTTGA | 2.25 | 1.14 | 1.24 | -0.259 | 0.623 | 3.15 | 0.859 | 0.613 | 0.329
19 | CCTACTGGGCCATTCAGAGGTCATTGTTCATATG | 4.14 | 4.19 | 2.88 | 1.2 | 3.37 | 3.23 | 1.38 | 3.9 | 3.59
20 | CCGAGTAGGTTACGAGGGGGCATTCCGTGCGAAT | 1.89 | 3.09 | 2.37 | 1.01 | 2.12 | 3.56 | 0.446 | 4.84 | 2.75
21 | TCGAGTAGGTTAAGGGGGCATTCAGGGATGAAGA | 2.37 | 3.17 | 2.01 | 1.92 | 2.62 | 3.58 | 1.48 | 3.35 | 3.24
22 | CGAACTAGGTCAACAGGACAGTGAAGAGGTTGGA | 3.39 | 4.36 | 5.29 | 1.54 | 3.09 | 2.81 | 0.737 | 1.53 | 0.504
23 | CGTCAAAGTTCAAGGTTACGTAACAGAAAGCAGC | 4.45 | 5.57 | 6.33 | 4.73 | 4.85 | 3.43 | 1.33 | 4.31 | 3.55
24 | AGAATGAGGTTAACAAAGATCAGGGAAACGCTTG | 0.892 | 2.1 | 1.73 | 1.27 | 2.69 | 2.57 | 0.682 | 1.71 | 0.0806
25 | CGAACTAGGTCACCAGGAAAGTGAAGAGGTTGGA | 3.18 | 4.45 | 5.45 | 1.53 | 3.53 | 2.91 | 1.04 | – | 0.43
26 | CCGACTGGGGCAAAGGTTACCACACTCAGTACGA | 2.37 | 3.51 | 1.67 | -0.032 | 3.69 | 1.87 | 0.0247 | – | 0.177
